Experimental data as given in PubChem BioAssay (NCI).
About 83,000 compounds went through this panel and 20% of them were active in at least one assay; those are over-represented in the sample as a whole.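 Percent growth is the endpoint: 0 to 100 indicates growth inhibition (40 means 60% inhibition), 0 means no net growth, and negative values indicate cell death.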 Calls of active or inactive are those of the source. The calls were made as follows: active = growth percent below 10; inactive = the rest.

Columns and labels:
Test in all cases: NCI-60 one-dose screen, 48 h (100 = growth as untreated, 0 = no growth, -100 = all killed)
Conditions in all cases: 10 µM unless noted
[1] = tested on: NCI-H23 lung
[2] = tested on: NCI-H226 lung
[3] = tested on: NCI-H322M lung
[4] = tested on: HOP-62 NSCLC
[5] = tested on: NCI-H460 lung
[6] = tested on: NCI-H522 lung
[7] = tested on: A549/ATCC NSCLC
[8] = tested on: 786-0 renal
[9] = tested on: COLO 205 colon
[10] = tested on: DU-145 prostate
[11] = tested on: K-562 leukemia
[12] = tested on: MALME-3M melanoma
[13] = tested on: MDA-MB-231 breast
[14] = tested on: RXF 393 renal
[15] = tested on: SF-268 CNS
[16] = tested on: SF-295 CNS
[17] = tested on: SF-539 CNS
[18] = tested on: UACC-257 melanoma
[19] = tested on: M14 melanoma

Measured: growth

CCN1C(=O)N(CC)C2C1NC(=O)N2/N=C/C=C/c1ccccc1 (configuration not stated)
inactive: [1] 64.5% | [2] 74.9% | [3] 63.8% | [4] 41.3% | [5] 24.4% | [7] 45.4% | [8] 33% | [9] 27.4% | [10] 68.1% | [11] 17% | [12] 50.6% | [13] 71.5% | [14] 32.3% | [15] 59.7% | [16] 34.9% | [17] 25% | [18] 35.8% | [19] 28.5%
active: [6] 2.08%

Fc1ccc(-c2cnc3nonc3n2)c(F)c1
inactive: [1] 88.7% | [2] 102% | [3] 98.4% | [4] 93.7% | [5] 107% | [6] 84% | [7] 109% | [8] 104% | [9] 92.5% | [10] 100% | [11] 68% | [12] 105% | [13] 78% | [14] 111% | [15] 84.8% | [16] 109% | [17] 98.6% | [18] 96.6% | [19] 97.2%

O=C(N/N=C/c1ccccc1O)c1ccncc1
inactive: [1] 70.9% | [2] 70.1% | [3] 51.2% | [4] 43% | [5] 25.7% | [7] 53.6% | [8] 51.1% | [9] 27.4% | [10] 58.3% | [11] 64.9% | [12] 73.6% | [13] 62.8% | [14] 80.7% | [15] 48.3% | [16] 54% | [17] 70.8% | [18] 60.7% | [19] 50.7%
active: [6] -20%

O=S(=O)(Cc1ccc(Cl)cc1Cl)c1ccc(Cl)cc1
inactive: [1] 50.2% | [2] 69.3% | [3] 50.3% | [4] 36.5% | [5] 18.4% | [7] 30.7% | [8] 30.2% | [10] 41% | [11] 10.5% | [12] 58% | [13] 49.8% | [15] 67.8% | [17] 12.7% | [18] 77.4%
active: [6] -5.62% | [9] 8.87% | [14] -15.6% | [16] 2.18%

COc1cnc2c(c1)C(=O)c1c-2n(CCCN2CCNCC2)c(=O)c2cc(Cl)ccc12
active: [1] -63.2% | [4] -24.4% | [5] -81.2% | [7] -30.9% | [8] -81.1% | [10] -95.8% | [11] -75.8% | [12] -51.5% | [13] -73.1% | [14] -1.72% | [15] -75.6% | [17] -93.8% | [19] -79.5%
inactive: [2] 18.6% | [3] 54.3% | [6] 17.4% | [9] 22.7% | [16] 15.5% | [18] 22.4%

Fc1cc(-c2cnc3nonc3n2)c(Cl)cc1Cl
active: [6] -72.3%
inactive: [1] 94.2% | [2] 111% | [3] 94.1% | [4] 98.3% | [5] 106% | [7] 102% | [8] 79.3% | [9] 60.2% | [10] 85.3% | [11] 28.9% | [12] 41.1% | [13] 83.4% | [14] 93% | [15] 90.9% | [16] 99.4% | [17] 110% | [18] 96% | [19] 76.8%

O=C(CCl)Nc1ccc2c(c1)C(=O)c1ccccc1C2=O
active: [1] -21.2% | [2] -22.6% | [5] 3.8% | [6] -68.2% | [8] -72.3% | [9] -50.7% | [10] 3.17% | [11] -8.49% | [12] -62.5% | [13] -5.91% | [15] -20.3% | [17] -10.5%
inactive: [3] 83.5% | [4] 19.9% | [7] 75.7% | [14] 39.8% | [16] 69.9% | [18] 36.2%

Clc1ccc(-c2cnc3c(-c4ccnc(N5CCNCC5)c4)cnn3c2)cc1
active: [1] -12.3% | [4] -37.8% | [5] -39.8% | [6] -53.8% | [8] -70% | [9] -57.7% | [11] -13.5% | [12] -37.5% | [13] -23.3% | [14] -32.6% | [15] -16.2% | [17] -82.4% | [18] -60% | [19] -78.8%
inactive: [2] 115% | [3] 23.2% | [7] 16.7% | [10] 27.6% | [16] 34.9%

CC(C)CCSc1nc(-c2ccc(F)cc2)c(C#N)c(N2CCN(C)CC2)n1
inactive: [1] 91.5% | [2] 96.8% | [3] 87.8% | [4] 85.2% | [5] 88.8% | [6] 59% | [7] 65% | [8] 65.6% | [9] 84.6% | [10] 94.4% | [11] 62.7% | [12] 97.4% | [13] 53.3% | [14] 78.8% | [15] 83% | [16] 101% | [17] 93.1% | [18] 64.1% | [19] 94.7%

S=C(S)Oc1cccc2cccnc12
inactive: [1] 106% | [2] 102% | [3] 95.2% | [4] 110% | [5] 107% | [6] 88.9% | [7] 98.5% | [8] 103% | [9] 111% | [10] 105% | [11] 90.8% | [12] 90.9% | [13] 111% | [14] 119% | [15] 109% | [16] 110% | [17] 118% | [18] 108% | [19] 105%

COc1ccc(C(=O)O)cc1.[Ag]
inactive: [1] 103% | [2] 101% | [3] 102% | [4] 113% | [5] 87.1% | [6] 11.8% | [7] 93.4% | [8] 107% | [9] 61.8% | [10] 106% | [13] 103% | [14] 100% | [15] 97% | [16] 114% | [17] 94.9% | [18] 94.9% | [19] 106%
active: [11] -27.4% | [12] -51.3%

C=CCOC(=O)C1=C(C)NC2=C(C(=O)CC(C)(C)C2)C1c1ccc(OC)cc1 (configuration not stated)
inactive: [1] 104% | [2] 98.4% | [3] 95.7% | [4] 90% | [5] 106% | [6] 82.8% | [7] 98.3% | [8] 97.8% | [9] 109% | [10] 110% | [11] 90.4% | [12] 104% | [13] 92.8% | [14] 105% | [15] 94.1% | [16] 105% | [17] 108% | [18] 96.2% | [19] 96.8%

O=S(=O)(Nc1ccc2ccccc2c1)N1CCCCC1
inactive: [1] 56.6% | [2] 75.9% | [3] 92.8% | [4] 62.9% | [5] 65.5% | [7] 68.9% | [8] 70.3% | [9] 69.9% | [10] 78.4% | [11] 41.4% | [12] 63.3% | [13] 71.8% | [14] 68.3% | [15] 61.3% | [16] 64% | [17] 70.2% | [18] 61.1% | [19] 38.6%
active: [6] 2.32%

OCCN(CCO)c1ccc2ccccc2c1
inactive: [1] 101% | [2] 103% | [3] 93.6% | [4] 90.6% | [5] 107% | [6] 73.4% | [7] 97.7% | [8] 111% | [9] 106% | [10] 103% | [11] 106% | [12] 102% | [13] 108% | [14] 125% | [15] 96.8% | [16] 98.9% | [17] 96.7% | [18] 110% | [19] 90.7%

Cc1csc(N/N=C/c2ccncc2)n1
inactive: [1] 100% | [2] 95.9% | [3] 109% | [4] 99.1% | [5] 101% | [6] 72.9% | [7] 68.8% | [8] 88.4% | [9] 107% | [10] 108% | [11] 94.1% | [12] 117% | [13] 102% | [14] 99.5% | [15] 114% | [16] 108% | [17] 106% | [18] 78.1% | [19] 100%

COc1cc(OC)c2sc(-c3ccc(-n4cncc4-c4ccc(OC)c(N)c4)cc3)nc2c1
inactive: [1] 87.4% | [2] 94% | [3] 105% | [4] 117% | [5] 78% | [6] 79.9% | [7] 62.7% | [8] 79.2% | [9] 111% | [10] 93.5% | [11] 54.7% | [12] 82.4% | [13] 75.5% | [14] 75.4% | [15] 87.3% | [16] 69.4% | [17] 84.1% | [18] 94.3% | [19] 79.9%
